{"source": "PubChem BioAssay (NCATS)", "key": {"[1]": {"experiment": "Cell Viability - LYMP2-025 (AID 976); also: series mostly up to about 92 µM", "method_in_brief": "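Human lymphoblastoid LYMP2-025 cells, 2500/well, exposed 24 h at 37 C in complete medium in 1536-well qHTS. Viability as cellular ATP by CellTiter-Glo luminescence; AC50 from Hill fits of concentration-response data.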"}, "[2]": {"experiment": "Cell Viability - LYMP2-002 (AID 977); also: series mostly up to about 92 µM", "method_in_brief": "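Luminescent ATP readout (CellTiter-Glo, 30 min room temperature) after 24 h compound exposure at 37 C of a human lymphoblastoid line, 2500 cells/well. AC50 values derived by standard Hill fitting of qHTS concentration-response data.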"}, "[3]": {"experiment": "Cell Viability - LYMP2-006 (AID 978); also: series mostly up to about 92 µM; nearly all actives have a fitted effect of over 60% in size", "method_in_brief": "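Potency values are Hill-fit AC50s for decreases in intracellular ATP (CellTiter-Glo luminescence). LYMP2-006 lymphoblastoid cells, 2500 per well, were exposed to compound in complete culture medium for 24 hr at 37 C.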"}, "[4]": {"experiment": "Cell Viability - LYMP2-007 (AID 979); also: nearly all actives have a fitted effect of over 60% in size", "method_in_brief": "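Human lymphoblastoid LYMP2-007 cells (2500/well) preincubated 5 h at 37 C, then treated 24 h at 37 C in complete medium. Viability by CellTiter-Glo ATP luminescence after 30 min at room temperature; AC50 from Hill fits.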"}, "[5]": {"experiment": "Cell Viability - LYMP2-008 (AID 980); also: nearly all actives have a fitted effect of over 60% in size", "method_in_brief": "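LYMP2-008 lymphoblastoid cells (2500/well) plated 5 h, then treated 24 h at 37 C in complete medium. Viability read as intracellular ATP by CellTiter-Glo luminescence after 30 min at room temperature; AC50 from Hill fits.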"}, "[6]": {"experiment": "Cell Viability - LYMP2-010 (AID 981); also: nearly all actives have a fitted effect of over 55% in size", "method_in_brief": "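Human lymphoblastoid LYMP2-010 cells (2500/well) treated 24 h at 37 C in complete medium; viability read as intracellular ATP by CellTiter-Glo luminescence. AC50 from Hill fits of concentration-response data; tetraoctylammonium bromide positive control.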"}, "[7]": {"experiment": "Cell Viability - LYMP2-012 (AID 982);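 also: cellular ATP by luciferase luminescence where a drop means cytotoxicity; cells exposed to compound for one day before reading; nearly all actives have a fitted effect of over 55% in size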"}, "[8]": {"experiment": "Cell Viability - LYMP2-016 (AID 984); also: nearly all actives have a fitted effect of over 55% in size", "method_in_brief": "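Cytotoxicity was scored by luminescent ATP content (CellTiter-Glo) after 24 h compound exposure at 37 C of a human lymphoblastoid line at 2500 cells/well. Concentration-response data were fitted to the Hill equation for AC50.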"}, "[9]": {"experiment": "Cell Viability - LYMP2-018 (AID 985); also: nearly all actives have a fitted effect of over 50% in size", "method_in_brief": "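Human lymphoblastoid LYMP2-018 cells, 2500/well, settled 5 hr at 37 C then exposed to compound 24 hr at 37 C; intracellular ATP measured by CellTiter-Glo luminescence. AC50 from Hill-equation concentration-response fits.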"}, "[10]": {"experiment": "Cell Viability - LYMP2-020 (AID 986); also: series mostly up to about 92 µM; nearly all actives have a fitted effect of over 55% in size", "method_in_brief": "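Human lymphoblastoid LYMP2-020 cells (2500/well) preincubated 5 h at 37 C, then treated 24 h at 37 C. Viability measured as intracellular ATP by CellTiter-Glo luminescence after 30 min at room temperature; AC50 from Hill fits.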"}, "[11]": {"experiment": "Cell Viability - LYMP2-024 (AID 988); also: nearly all actives have a fitted effect of over 60% in size", "method_in_brief": "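Human lymphoblastoid LYMP2-024 cells (2500/well) rested 5 hr, then treated with compound for 24 hr at 37 C in complete medium. Viability was measured as intracellular ATP by CellTiter-Glo luminescence. AC50 values came from Hill-equation fits.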"}, "[12]": {"experiment": "Cell Viability - LYMP1-002 - Assay at 40 hr (AID 994); also: nearly all actives have a fitted effect of over 60% in size", "method_in_brief": "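LYMP1-002 human lymphoblastoid cells (2500/well, complete medium) were treated with compounds for 40 hr at 37 C. Intracellular ATP was measured by CellTiter-Glo luminescence, and AC50 values came from Hill-equation fits of concentration-response data; tetraoctylammonium bromide was the positive control.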"}, "[13]": {"experiment": "qHTS Assay for Identification of Small Molecule Inducers of Hypoxia Response (AID 2120; active = well fitted curve in the direction sought with a large enough effect in the signal ratio, with a control signal flat, not every such curve was filed as active; the % refers to the signal ratio)", "method_in_brief": "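HRE-bla ME-180 cells in Opti-MEM with 0.5% dialyzed FBS, pre-plated 4-5 h, then compound titration for 17 h at 37 degrees Celsius. CCF4 loaded 2.5 h at room temperature; 460/530 nm ratio gave %Activity and AC50 for induction.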"}, "[14]": {"target": "Estrogen receptor (Homo sapiens) (UniProt P03372)", "sequence (P03372 whole entry, looked up)": "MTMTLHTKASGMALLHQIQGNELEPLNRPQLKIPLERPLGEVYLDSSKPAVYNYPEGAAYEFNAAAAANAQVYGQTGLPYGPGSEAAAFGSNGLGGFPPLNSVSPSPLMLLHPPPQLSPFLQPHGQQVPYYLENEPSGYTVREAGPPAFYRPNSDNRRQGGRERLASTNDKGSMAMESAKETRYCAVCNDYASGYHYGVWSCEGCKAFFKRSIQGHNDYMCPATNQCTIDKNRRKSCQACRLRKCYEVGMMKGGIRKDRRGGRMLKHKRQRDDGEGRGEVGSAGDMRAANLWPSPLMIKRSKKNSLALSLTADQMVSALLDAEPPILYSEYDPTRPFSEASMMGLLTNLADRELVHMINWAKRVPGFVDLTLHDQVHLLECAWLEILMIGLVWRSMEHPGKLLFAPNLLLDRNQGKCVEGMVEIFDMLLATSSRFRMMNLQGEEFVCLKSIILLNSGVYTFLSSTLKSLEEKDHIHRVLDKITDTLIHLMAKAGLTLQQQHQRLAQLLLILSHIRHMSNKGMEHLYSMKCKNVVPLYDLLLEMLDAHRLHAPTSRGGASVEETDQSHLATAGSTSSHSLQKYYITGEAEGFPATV", "experiment": "qHTS assay for small molecule antagonists of estrogen receptor alpha signaling (AID 588513; active = well fitted curve in the direction sought with a large enough effect in the signal ratio, with a control signal flat, not every such curve was filed as active; the % refers to the signal ratio)", "method_in_brief": "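Antagonist mode: inhibition of 0.5 nM 17-beta-estradiol-driven beta-lactamase reporter in HEK 293 ER-alpha-UAS-bla cells, 18 h at 37C, CCF4 readout after 2 h at RT. Normalised to estradiol and DMSO; titration fitted to Hill.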"}, "[15]": {"target": "Glucocorticoid receptor (Homo sapiens) (UniProt P04150)", "sequence (P04150 whole entry, looked up)": "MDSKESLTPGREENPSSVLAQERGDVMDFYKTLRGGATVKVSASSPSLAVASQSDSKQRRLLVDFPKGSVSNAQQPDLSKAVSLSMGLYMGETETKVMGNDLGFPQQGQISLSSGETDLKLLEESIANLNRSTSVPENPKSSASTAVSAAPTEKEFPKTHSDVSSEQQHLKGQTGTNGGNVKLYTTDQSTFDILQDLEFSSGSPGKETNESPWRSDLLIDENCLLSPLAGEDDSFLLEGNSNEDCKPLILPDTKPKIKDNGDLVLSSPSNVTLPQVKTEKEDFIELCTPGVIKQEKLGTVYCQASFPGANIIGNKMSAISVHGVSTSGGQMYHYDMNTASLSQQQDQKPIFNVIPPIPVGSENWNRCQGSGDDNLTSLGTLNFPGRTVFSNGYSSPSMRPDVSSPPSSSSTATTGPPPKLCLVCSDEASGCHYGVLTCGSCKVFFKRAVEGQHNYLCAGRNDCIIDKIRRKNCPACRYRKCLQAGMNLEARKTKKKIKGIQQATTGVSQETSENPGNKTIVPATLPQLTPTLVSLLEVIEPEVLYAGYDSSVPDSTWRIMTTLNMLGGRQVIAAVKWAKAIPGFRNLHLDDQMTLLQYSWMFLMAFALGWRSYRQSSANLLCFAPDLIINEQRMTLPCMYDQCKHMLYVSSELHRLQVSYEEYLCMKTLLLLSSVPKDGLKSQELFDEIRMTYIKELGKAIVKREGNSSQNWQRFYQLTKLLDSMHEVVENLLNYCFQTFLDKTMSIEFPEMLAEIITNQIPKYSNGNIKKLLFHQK", "experiment": "qHTS assay for small molecule agonists of glucocorticoid receptor signaling (AID 588532; active = well fitted curve in the direction sought with a large enough effect in the signal ratio, with a control signal flat; the % refers to the signal ratio)", "conditions": "HeLa MMTV-bla, beta-lactamase ratio, agonist, 18 h; stronger effect = higher value; percent of dexamethasone control, DMSO zero", "method_in_brief": "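Stimulation of a glucocorticoid response element-driven beta-lactamase gene was measured in HeLa cells. Responses were scaled between DMSO basal and 0.1 uM dexamethasone, then fitted for half-maximal stimulation.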"}, "[16]": {"target": "Glucocorticoid receptor (Homo sapiens) (UniProt P04150)", "experiment": "qHTS assay for small molecule antagonists of glucocorticoid receptor signaling (AID 588533; active = well fitted inhibition curve with a large enough effect in the signal ratio, with a control signal flat, not every such curve was filed as active; the % refers to the signal ratio)", "method_in_brief": "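Antagonist-mode qHTS: compound titrations added to GRE-bla HeLa cells, then dexamethasone 2 nM final; 18 h, 37 C. CCF4 FRET fluorescence normalized to dexamethasone and DMSO; IC50 from Hill fit.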"}, "[17]": {"experiment": "qHTS assay for small molecule antagonists of peroxisome proliferator-activated receptor delta signaling (AID 588535; active = well fitted inhibition curve with a large enough effect in the signal ratio, with a control signal flat, not every such curve was filed as active; the % refers to the signal ratio;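 as to max response: cells co-treated with a PPAR-delta agonist as stimulator during compound exposure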)", "conditions": "HEK293T PPARd-UAS-bla, beta-lactamase FRET ratio, 18 h; 460 nm channel", "method_in_brief": "(§1)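 Reporter: UAS-bla under PPAR-delta response element, HEK293T host. Medium: 2% charcoal/dextran FBS. Dosing: titration, 18 hrs, 37 C. Detection: CCF4, 2 hrs RT, 405 ex/460 and 530 em.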"}, "[18]": {"target": "Peroxisome proliferator-activated receptor delta (Homo sapiens) (UniProt Q03181)", "sequence (Q03181 whole entry, looked up)": "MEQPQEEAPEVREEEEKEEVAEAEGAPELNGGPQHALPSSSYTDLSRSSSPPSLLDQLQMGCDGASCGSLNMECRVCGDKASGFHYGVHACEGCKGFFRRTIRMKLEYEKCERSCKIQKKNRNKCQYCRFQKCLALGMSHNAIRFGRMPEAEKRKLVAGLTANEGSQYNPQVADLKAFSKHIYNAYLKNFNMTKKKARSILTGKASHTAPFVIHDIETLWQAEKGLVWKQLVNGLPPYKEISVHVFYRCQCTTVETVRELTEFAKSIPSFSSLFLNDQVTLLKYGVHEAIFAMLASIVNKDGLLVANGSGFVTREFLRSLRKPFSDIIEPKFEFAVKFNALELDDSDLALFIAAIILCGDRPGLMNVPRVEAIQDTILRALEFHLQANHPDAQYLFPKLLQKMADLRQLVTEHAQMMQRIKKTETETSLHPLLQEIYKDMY", "experiment": "qHTS assay for small molecule antagonists of peroxisome proliferator-activated receptor delta signaling (AID 588535)", "method_in_brief": "as §1"}, "[19]": {"target": "Vitamin D3 receptor (Homo sapiens) (UniProt P11473)", "sequence (P11473 whole entry, looked up)": "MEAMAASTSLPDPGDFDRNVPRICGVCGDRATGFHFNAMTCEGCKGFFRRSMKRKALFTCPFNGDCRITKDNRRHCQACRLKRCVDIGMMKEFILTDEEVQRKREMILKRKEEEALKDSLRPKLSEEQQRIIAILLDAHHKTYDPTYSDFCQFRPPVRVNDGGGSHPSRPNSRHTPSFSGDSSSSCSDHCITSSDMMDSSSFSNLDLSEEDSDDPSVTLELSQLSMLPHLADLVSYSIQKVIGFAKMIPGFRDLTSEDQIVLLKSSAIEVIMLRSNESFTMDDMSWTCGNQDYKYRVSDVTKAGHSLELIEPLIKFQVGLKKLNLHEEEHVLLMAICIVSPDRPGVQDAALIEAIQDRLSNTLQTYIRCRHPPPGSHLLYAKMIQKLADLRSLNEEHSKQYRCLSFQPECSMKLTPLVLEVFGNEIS", "experiment": "qHTS assay for small molecule antagonists of vitamin D receptor signaling (AID 588541; calls by dose curve)", "method_in_brief": "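VDR-UAS-bla HEK293T cells (2000/well, 2% charcoal-stripped FBS) were treated with titrated compounds plus 1-alpha,25-dihydroxyvitamin D3 (50 nM or 3 nM final) for 16 h at 37 C. CCF4 beta-lactamase fluorescence was read; Hill fits gave IC50.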"}, "[20]": {"target": "Vitamin D3 receptor (Homo sapiens) (UniProt P11473)", "experiment": "qHTS assay for small molecule agonists of vitamin D receptor signaling (AID 588543; calls by dose curve)", "method_in_brief": "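Agonist-mode beta-lactamase reporter: HEK293T VDR-UAS-bla cells in charcoal-stripped 2% FBS, compound series 16 h 37 C, CCF4 2 h RT. EC50 from Hill fit, scaled against DMSO and 50 nM calcitriol control.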"}, "[21]": {"experiment": "qHTS assay for small molecule agonists of retinoid X receptor alpha signaling (AID 588544)", "conditions": "HEK293T RXRa-UAS-bla, beta-lactamase reporter, 18 h; 530 nm emission"}}, "note": "“And” between values parts separate entries of the source, which are not always exact repeats. Equal values may be shown once. Results filed as inconclusive are left out. Entries that show only a call come without a potency. The source made the active and inactive calls. Unless noted, calls follow the shape of the dose curve; as a rule, active = well fitted cell-killing curve with a large enough effect; inconclusive = small, poorly fitted or top-dose-only effect; inactive = flat fitted curve, though single readings scatter.", "data": [{"smiles": "CC12CCC(CC1=O)C2(C)C", "note": "(stereo unspecified)", "values": [{"measurement": "Potency", "setting": "[1]", "value": "inactive"}, {"measurement": "Potency", "setting": "[2]", "value": "inactive"}, {"measurement": "Potency", "setting": "[3]", "value": "inactive"}, {"measurement": "Potency", "setting": "[4]", "value": "inactive"}, {"measurement": "Potency", "setting": "[5]", "value": "inactive"}, {"measurement": "Potency", "setting": "[6]", "value": "inactive"}, {"measurement": "Potency", "setting": "[7]", "value": "inactive"}, {"measurement": "Potency", "setting": "[8]", "value": "inactive"}, {"measurement": "Potency", "setting": "[9]", "value": "inactive"}, {"measurement": "Potency", "setting": "[10]", "value": "inactive"}, {"measurement": "Potency", "setting": "[11]", "value": "inactive"}, {"measurement": "Potency", "setting": "[12]", "value": "inactive"}, {"measurement": "outcome", "setting": "[13]", "value": "inactive"}, {"measurement": "Potency", "setting": "[14]", "value": "inactive"}, {"measurement": "activation", "setting": "[15]", "value": "-1.08% (inactive) and -9.03% (inactive)"}, {"measurement": "Potency", "setting": "[16]", "value": "inactive"}, {"measurement": "max response", "setting": "[17]", "value": "-33.5% and 11.1%"}, {"measurement": "Potency", "setting": "[18]", "value": "inactive"}, {"measurement": "outcome", "setting": "[19]", "value": "inactive"}, {"measurement": "outcome", "setting": "[20]", "value": "inactive"}, {"measurement": "max response", "setting": "[21]", "value": "0.96% and -15.4%"}]}]}
